Test results reported in paper PMC7819943, “Rice protein-binding microarrays: a tool to detect cis-acting elements near promoter regions in rice”.
The full ranking holds about 68,000 sequences; the median of “fluorescence intensity (a.u.)” is about 9,100, and the highest 2% start at about 16,000. For the sample, the highest values were picked, then their nearest neighbours and some sequences at random.

molecular target: OsWRKY34 (Oryza sativa, UniProt Q0JBA9 1-250); experiment: protein-binding microarray (RPBM); PBS, 2% BSA, 51.3 ng/ul salmon testes DNA, 50 uM zinc acetate, 200 nM TF, 25 C, 1 h; high values mean tight binding; settings: protein: recombinant; tags: N-terminal polyhistidine and DsRed monomer fusion (pET32a); label: CyDye5-dUTP incorporated in the synthesized complementary strand; 3' TTTTT single-stranded linker to array surface; dsDNA, one strand shown
Outline: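 Polyhistidine-tagged DsRed fusions of transcription factors, joined at the N-terminus, were expressed in E. coli BL21-CodonPlus and isolated on Ni–NTA. They were incubated at 200 nM for 1 h at 25 °C on a custom Agilent array, double-stranded and BSA-blocked, in PBS with 2% BSA, salmon testes DNA and 50 µM zinc acetate. The binding signal is per-feature fluorescence intensity (arbitrary units) read on an Axon 4000B scanner after washing.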

Sequence of OsWRKY34 (Q0JBA9 entry or part of it): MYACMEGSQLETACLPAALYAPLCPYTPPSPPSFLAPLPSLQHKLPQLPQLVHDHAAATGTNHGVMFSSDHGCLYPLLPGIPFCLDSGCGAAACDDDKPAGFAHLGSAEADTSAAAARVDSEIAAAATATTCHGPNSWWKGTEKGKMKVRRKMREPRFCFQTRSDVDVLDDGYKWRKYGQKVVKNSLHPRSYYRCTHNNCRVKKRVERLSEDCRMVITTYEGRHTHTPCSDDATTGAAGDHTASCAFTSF

In order of falling binding signal:
1. GGTTGGGTGGAGGGTATTACAGTCTTTTTGCTTTTGTATTCGGAGTCACCTAGTGCAG  36600 fluorescence intensity (a.u.)
2. GGGGTGTTTGGTTGAGGGGTGGGTGGGATGGATTGGTCCTCGGAGTCACCTAGTGCAG  32300 fluorescence intensity (a.u.)
3. TTTGGATTGGGTTTGGTGGTTGGGTGGGAGGGAGGGAGCTCGGAGTCACCTAGTGCAG  28600 fluorescence intensity (a.u.)
4. TGCGGCCCACCTTTGCTTCTTCGTTGACTTTCTTGCCGTCCGGAGTCACCTAGTGCAG  26900 fluorescence intensity (a.u.)
5. TCGTTGACTTTCTTGCCGTCTCGCCGCCGCCGCCGCCATGCGGAGTCACCTAGTGCAG  23600 fluorescence intensity (a.u.)
6. GGCTCGGGGCGGCGGAATCATGGGCGATTGGGGCGGCAACCGGAGTCACCTAGTGCAG  22500 fluorescence intensity (a.u.)
7. TCGGCTTGGTGGGGCTGGAGAACGTCTTTTCTCAATTGTGCGGAGTCACCTAGTGCAG  22000 fluorescence intensity (a.u.)
8. TCGCTCTCGTTGGATTCGGTTTGGTTTGGTTTGGGCCATGCGGAGTCACCTAGTGCAG  18700 fluorescence intensity (a.u.)
9. GATTTCTGTGTTTTTCCTGTGGTCCAATCAAACGGTCATTCGGAGTCACCTAGTGCAG  12700 fluorescence intensity (a.u.)
10. TCCGTCCATCCTCACTATCATTAGTACTACTGGTTCTTCTCGGAGTCACCTAGTGCAG  12200 fluorescence intensity (a.u.)
11. TGTTGTTTTGGTCTACAGTTGTCTTTTGAGTTGTTGTATTCGGAGTCACCTAGTGCAG  12200 fluorescence intensity (a.u.)
12. GGGTTTTGGAGTGGTGGTGGTGGAGGATTGGAGTTGGGGTCGGAGTCACCTAGTGCAG  11600 fluorescence intensity (a.u.)
13. ATACCCGTCTTTTCCTTCCCTTTCATCAATTGCCTCTTGTCGGAGTCACCTAGTGCAG  11500 fluorescence intensity (a.u.)
14. CTCGCCGCCGTTCGTCTCCGCCGCCACCGCCGCCGCCATGCGGAGTCACCTAGTGCAG  11300 fluorescence intensity (a.u.)
15. CTTCGTTCGTTGGATTCGCTCTCGCGCGCCGCCGCCGCCGCGGAGTCACCTAGTGCAG  11200 fluorescence intensity (a.u.)
16. TTTTAAAACTGCTGGGATTTTGCTTTCTGTTTCTTCAATGCGGAGTCACCTAGTGCAG  10900 fluorescence intensity (a.u.)
17. TTGGTGAGGGTTTGGGTTTGGTGGTGGAGTGGAGTGGAGTCGGAGTCACCTAGTGCAG  10700 fluorescence intensity (a.u.)
18. ATTTCTCTTGCCTATGTTTTCATTTTGCAATTATTTTTGTCGGAGTCACCTAGTGCAG  10500 fluorescence intensity (a.u.)
19. AAACCCTCTCTCTCTCTCTCTCTCACACACACACGCAAACCGGAGTCACCTAGTGCAG  10300 fluorescence intensity (a.u.)
20. TTTTGTGGTATTTTAAACATGGTTTATATTTCTTATATTTCGGAGTCACCTAGTGCAG  9830 fluorescence intensity (a.u.)
21. ATGGATGGGGATTCATTTGTTTGGTGAGTAGTGGTCGGGTCGGAGTCACCTAGTGCAG  9800 fluorescence intensity (a.u.)
22. AAACCAACCCCACCCAACCCACGCGAGAACCGTGGACCACCGGAGTCACCTAGTGCAG  9500 fluorescence intensity (a.u.)
23. TTTTTGGTGGGGTAGAGTTGTATTTGGTTTGAGGCCAATTCGGAGTCACCTAGTGCAG  9480 fluorescence intensity (a.u.)
24. CAATGGCTTACGACGAGACGACTCACCTTTGAATTCCACGCGGAGTCACCTAGTGCAG  9460 fluorescence intensity (a.u.)
25. TAGTTTTCTCAGGTGTTTGGGAATTGGTTGGTGAAGATGACGGAGTCACCTAGTGCAG  9450 fluorescence intensity (a.u.)
26. AGAGGGATGGGTGTTTGATTGGAGTGGGTTGGGAGCCATGCGGAGTCACCTAGTGCAG  9390 fluorescence intensity (a.u.)
27. TTTCTTCTTCTCGTCTCTTCTCGCCGCCGCCGCCGCAATGCGGAGTCACCTAGTGCAG  9300 fluorescence intensity (a.u.)
28. TTAGTTTTGTTAGATCGTCGATTTTGATTAGTGCGTTTGACGGAGTCACCTAGTGCAG  9190 fluorescence intensity (a.u.)
29. AGGTTCACAATCTATCCGACTTTTGATTTTCTTTCAATTCCGGAGTCACCTAGTGCAG  9110 fluorescence intensity (a.u.)
30. GTCAACTGCCTATCCTAGATATCTATCACTACCGAAAGCCCGGAGTCACCTAGTGCAG  8930 fluorescence intensity (a.u.)
31. CATCGAGTAGCCGCCGCCGCCACCTGGTGCTCGTGACGCCCGGAGTCACCTAGTGCAG  8670 fluorescence intensity (a.u.)
32. AATCTGTGGGCAGGGGCGGCGACGTCGGCGGGCGAGGGCTCGGAGTCACCTAGTGCAG  8660 fluorescence intensity (a.u.)
33. CTGGTCAGAGTCCCCAACCAAAAGCATTTCTCCTGCCTTCCGGAGTCACCTAGTGCAG  8660 fluorescence intensity (a.u.)
34. TCATCTTGCTTTCCCCTTCTTCGCCCACGCGGCCGCGGCCCGGAGTCACCTAGTGCAG  8620 fluorescence intensity (a.u.)
35. CTTTTATATAGCTTTGTCTAGTCTTGTGAATTCTCAATTGCGGAGTCACCTAGTGCAG  8530 fluorescence intensity (a.u.)
36. CTCTCGTTGTTTTTGCTCTTTTGGGTTCGCTCGGAAGATGCGGAGTCACCTAGTGCAG  8490 fluorescence intensity (a.u.)
37. TCAACACAGCAACGTTTCACTTTCATATCATCTGATTATTCGGAGTCACCTAGTGCAG  8470 fluorescence intensity (a.u.)
38. TGTTTGCACTTCATTCCATTCCATTCCACCTCCACTGCTTCGGAGTCACCTAGTGCAG  8390 fluorescence intensity (a.u.)
39. GACTTACTTTATTGTCTACAGTACTTTAAGCACAACTTTTCGGAGTCACCTAGTGCAG  8360 fluorescence intensity (a.u.)
40. GCTCGGGCATCCTTTTTAAGGGCTCGGGGCGGCGGAATCACGGAGTCACCTAGTGCAG  8290 fluorescence intensity (a.u.)
41. GTTTCATCTTCTTGTGGGCTTTTCTGGTGAACTCAATTCACGGAGTCACCTAGTGCAG  8250 fluorescence intensity (a.u.)
42. GGATGCTCTTGTGTTCTTGTTGTTGATTTGTATTGTGGATCGGAGTCACCTAGTGCAG  8240 fluorescence intensity (a.u.)
43. GCCGTCTTTGCTTGATAGTCTTCGCCATGGGGACTTTGTCCGGAGTCACCTAGTGCAG  8210 fluorescence intensity (a.u.)
44. CGTCCGTCTCCATCTGACACCTCCCAGTGCTTGCGCCCATCGGAGTCACCTAGTGCAG  8030 fluorescence intensity (a.u.)
